S2 tox: viability counter-screen for ATXN expression inhibitors. S2 cells (HEK-293 line with an ATXN2-luciferase reporter) viability, CellTiter-Fluor protease fluorescence, 24 h. 400,000 tested, 0.49% active. Potency, µM (series often up to 56.7 µM), hits mostly cytotoxic. AID 651635; also: nearly all actives have a fitted effect of over 40% in size
HepG2 viability: counter-screen for TGF-b inhibitors: cytotoxicity in HepG2 cells; HepG2 CAGA-GFP viability, ATP luminescence, 18 h; Potency, µM (top dose mostly 46.1 µM), inactives show top-dose activity change, negative = cytotoxicity, most hits filed as cytotoxic; 410,000 tested, 0.76% active
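HepG2 CAGA-GFP cells (1000/well, DMEM with 1% FBS) received compound, then TGF-beta at 500 pg/mL final, and were incubated 18 hours at 37 degrees C. Viability was read by CellTiter-Glo luminescence. Media-only wells were set as complete cell-killing and DMSO as no toxicity.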
HttQ103 aggreg: inhibitors of mutant huntingtin aggregate formation in PC12 cells; PC12 HttQ103-GFP aggregates, Acumen cytometry, 40 h; Potency, µM (highest dose often 46.1 µM), for the others: top-dose activity change, negative = inhibition, actives largely listed as inhibitors; 220,000 tested, 1.1% active; AID 1688; also: % is scaled to controls: 0 for no effect and ±100 for the full control effect; nearly all actives have a fitted effect of over 60% in size
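Compounds (qHTS titration) were added to PC12 cells expressing an ecdysone-driven HTT exon 1 Q103–GFP fusion after induction with 100 nM tebufenozide. Aggregate formation was measured as GFP objects in cell lysates.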
TGFb inhibitor: blocks TGF-b signaling. Potency, µM (series often up to 46.1 µM), without a hit: at the top dose activity, negative = inhibition, hits mostly inhibitors. HepG2 CAGA-GFP TGF-b/SMAD3 reporter, GFP fluorescence, 18 h; TGF-beta stimulated, 500 pg/mL final. 410,000 tested, 1.2% active; also: % is scaled to controls: 0 for no effect and ±100 for the full control effect; nearly all actives have a fitted effect of over 65% in size
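GFP signal (ex488/em500-530) from TGF-beta-stimulated HEPG2 CAGA-GFP cells, 500 pg/mL final, 18 h at 37 degrees C in DMEM plus 1% FBS, normalized to unstimulated and DMSO-stimulated controls.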
ATXN2 expr inh: reduces ATXN2 reporter expression in HEK-293 cells; Potency, µM (top dose mostly 57 µM), for the others: at the highest dose activity change, negative = inhibition, hits mostly inhibitors; 360,000 tested, 0.72% active; AID 1745845; HEK-293 ATXN2-luciferase reporter, luminescence, 24 h; also: % is scaled to controls: 0 for no effect and ±100 for the full control effect; nearly all actives have a fitted effect of over 55% in size
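qHTS (up to 57 uM final) was run with 24 h compound exposure of reporter cells at 37 °C. Each well was multiplexed: SteadyGlo luminescence measured ATXN2-luciferase expression after a fluorogenic Gly-Phe-AFC viability readout (25 uM final).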
HTT cytoprotect: Huntington cell model cytoprotection by ATP luminescence; 230,000 tested, 0.14% active; PC12 HTT-Q103 induced, cytoprotection, ATP luminescence, 40 h; Potency, µM (top dose mostly 56.4 µM), inactives show cytoprotection (ATP increase), usual class: activators; also: % of control where 0% means no effect; nearly all actives have a fitted effect of over 45% in size
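Quantitative HTS on tebufenozide-induced (100 nM) PC12 cells expressing HTTQ103 exon 1–GFP; compounds tested as a concentration series; survival measured via cellular ATP.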
Numbers without * were called inactive; i = inactive; u = inconclusive; x = no result given; [ ] = remark or other dose. Shown are actives, neighbours in structure and some others; about 2.8% of the full set was active somewhere. Calls follow the shape of the dose curve; as a rule, active = well fitted curve in the direction sought with a large enough effect; inconclusive = small, poorly fitted or top-dose-only effect, or another doubt; inactive = no such curve, though single readings can be large; an effect the other way counts as inactive or inconclusive. Potency is read from the fitted curve at half-maximal effect.

SMILES	S2 tox	HepG2 viability	HttQ103 aggreg	TGFb inhibitor	ATXN2 expr inh	HTT cytoprotect
Oc1ccc(Nc2nc(N3CCCC3)c3ccccc3n2)cc1	u	11µM*	-23%	u	u	-99%[10 µM]
CCCCC(=O)NC(c1ccc(C(C)C)cc1)c1ccc2cccnc2c1O (stereo not drawn)	i	-46%	x	u	-82%	x
c1ccc2c(C3OCC4(CCCC4)CO3)cccc2c1	i	-24%	x	1%	x	x
Cc1cc(C)c(C(=O)NCc2nc(-c3cccc(NC(=O)C4CCCN(C)C4)c3)oc2C)[nH]1 (stereo not drawn)	i	x	x	x	x	x
COc1cccc(/C=N/NC(=O)C(C)n2nc(C)c([N+](=O)[O-])c2C)c1O (stereo not drawn)	u	-7%	16µM*	-1%	25µM*	-62%[10 µM]
O=C(Oc1c(Cl)cc(Cl)c2cccnc12)c1cccc([N+](=O)[O-])c1	i	-5%	2.8µM*	u	20µM*	-81%[10 µM]
N[C@H](Cc1ccc(F)cc1)C(=O)O	x	x	x	x	x	17%[1.9 µM]
O=C(NCCc1ccccn1)C1CC12CCN(C(=O)c1c(F)cccc1Cl)CC2 (stereo not drawn)	i	x	x	x	x	x
COc1ccc(-c2nn(-c3ccccc3)cc2C(=O)Nc2nccs2)cc1	i	1%	18µM*	u	-4%	-40%
Nc1[nH]c(C(=O)c2ccccc2)c(-c2ccccc2Br)c1C(=O)NCCc1c[nH]c2ccccc12	20µM*	x	x	x	u	x
CC(=O)OCc1ccco1	x	x	x	x	x	-15%
CCN(CC)C(=O)c1ccc(Nc2nnc(-c3ccc(C)c(S(=O)(=O)NC)c3)c3ccccc23)cc1	i	-82%	x	11µM*	-15%	x
CCN1CCC(N(Cc2ccc3c(c2)OCO3)C(=O)Nc2cccc(C)c2C)CC1	i	-8%	x	2%	-8%	x
CCc1ccc(NC(=O)CSc2nc3n[nH]c(C)c3c(=N)n2-c2ccccc2C)cc1	u	16µM*	x	u	-28%	x
Cn1c(=O)c(F)c(Nc2ccc(I)cc2F)c2c(=O)n(C[C@@H](O)CO)cnc21	x	x	x	x	-11%	x
N#Cc1ccc(NC(=O)Nc2ccccc2Br)c2n[nH]nc12	x	x	x	x	8%	x
COc1ccc(C(=O)/C=C/c2ccc(OC(=O)c3cc(OC)c(OC)c(OC)c3)cc2)cc1	u	-30%	-8%	-28%	-21%	-4%[10 µM]
Cc1ccc(C(=O)N/N=C/c2cn(Cc3ccccc3)c3ccccc23)cn1	i	0.56µM*	9%[9.22 µM]	1.6µM*	x	3%[10 µM]
CC(C)Cc1cc(CN2CCCC(CO)(Cc3cccc(Cl)c3)C2)[nH]n1 (stereo not drawn)	u	-59%	2%[9.22 µM]	u	u	-10%[10 µM]
Cc1cc(C(=O)OCC(=O)NC(=O)C2CCCCC2)ccc1[N+](=O)[O-]	x	4%	x	-2%	x	x
Cc1nn(-c2ccccn2)c2c1C(c1ccccc1Cl)C1=C(N2)c2ccccc2C1=O (stereo not drawn)	2.2µM*	-1%	5%	-4%	u	5%[10 µM]
COc1ccccc1-c1nc(SCc2ccccn2)n[nH]1	i	13µM*	-9%	0%	58%	-9%
COC(=O)[C@@H]1CCCN1Cc1ccc2c(c1)CN(Cc1nccs1)CCO2	i	x	x	x	x	x
Cc1nc(Nc2ccc(Cl)c(Cl)c2)sc1C(=O)Nc1ccccc1	u	-101%	25µM*	u	u	1%[10 µM]
COc1ccc(C(=O)CCN2CCN(c3ccccc3F)CC2)cc1	i	-35%	31%	u	-2%	-50%

Screening results from PubChem BioAssay.
